According to PubChem BioAssay AID1159580 (chemical genetic matrix, 2015):
About 2,000 (36%) of roughly 5,500 compounds were called active. Another 18% or so got no clear call; they are omitted. No stated cut-off is given here; in the data, active means normalized growth mostly below about 0.91 (no sharp cut-off); inconclusive means no clear call, values can overlap the other calls; inactive means mostly above about 0.92. This is one part of the list.

Assay: chemical genetic growth profiling, strain panel (AID 1159580);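 further: tested at 20 µM; growth read once vehicle control cultures reached saturation at 30 °C; 1 = growth at the plate median or of vehicle wells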
Details: S. cerevisiae deletion strains, growth OD
[1] = locus YHR030C, strain SLT2, stronger effect = lower value
[2] = locus YHR079C, strain IRE1, stronger effect = lower value
[3] = locus YJL095W, strain BCK1, stronger effect = lower value
[4] = locus YJR066W, strain TOR1, stronger effect = lower value
[5] = locus YLR113W, strain HOG1, stronger effect = lower value
[6] = locus YNL183C, strain NPR1, stronger effect = lower value
[7] = locus YOR231W, strain MKK1, stronger effect = lower value
[8] = locus YPL256C, strain CLN2, stronger effect = lower value
[9] = locus YAL040C, strain CLN3, stronger effect = lower value
[10] = locus YCL061C, strain MRC1 (second series), stronger effect = lower value
[11] = locus YDR363W, strain ESC2, stronger effect = lower value
[12] = locus YER002W, strain NOP16, stronger effect = lower value
[13] = locus YJR075W, strain HOC1, stronger effect = lower value
[14] = locus YMR263W, strain SAP30, stronger effect = lower value
[15] = locus YMR307W, strain GAS1, stronger effect = lower value
[16] = locus YNL128W, strain TEP1, stronger effect = lower value
[17] = locus YNL175C, strain NOP13, stronger effect = lower value
[18] = locus YNL197C, strain WHI3, stronger effect = lower value
[19] = locus YNL224C, strain SQS1, stronger effect = lower value
[20] = locus YOR083W, strain WHI5 (second series), stronger effect = lower value
[21] = locus YAL013W, strain DEP1, stronger effect = lower value
[22] = locus YGR078C, strain PAC10, stronger effect = lower value
[23] = locus YPL241C, strain CIN2, stronger effect = lower value

Measured: normalized growth

CN(C)c1ccc2nc3ccc(=[N+](C)C)cc-3sc2c1
inactive: locus YAL021C, strain ccr4, stronger effect = lower value 0.991 | locus YAL026C, strain drs2, stronger effect = lower value 1.01 | locus YAL030W, strain snc1, stronger effect = lower value 1.06 | locus YBL061C, strain skt5, stronger effect = lower value 1.05 | locus YBR009C, strain hhf1, stronger effect = lower value 1.04 | locus YBR023C, strain chs3, stronger effect = lower value 1.07 | locus YBR171W, strain sec66, stronger effect = lower value 1.08 | locus YBR231C, strain swc5, stronger effect = lower value 0.995 | locus YBR279W, strain paf1, stronger effect = lower value 1.07 | locus YCL011C, strain gbp2, stronger effect = lower value 1.04 | locus YCL016C, strain dcc1, stronger effect = lower value 1.02 | locus YCL069W, strain vba3, stronger effect = lower value 1.08 | locus YCR088W, strain abp1, stronger effect = lower value 1.07 | locus YDL040C, strain nat1, stronger effect = lower value 1.05 | locus YDR001C, strain nth1, stronger effect = lower value 1.06 | locus YDR069C, strain doa4, stronger effect = lower value 1.06 | locus YDR137W, strain rgp1, stronger effect = lower value 1 | locus YDR159W, strain sac3, stronger effect = lower value 1.03 | locus YDR297W, strain sur2, stronger effect = lower value 1.07 | locus YDR334W, strain swr1, stronger effect = lower value 1.05 | locus YDR335W, strain msn5, stronger effect = lower value 1.07 | locus YEL003W, strain gim4, stronger effect = lower value 0.974 | locus YEL037C, strain rad23, stronger effect = lower value 1.06 | locus YEL061C, strain CIN8 (second series), stronger effect = lower value 1.04 | locus YER015W, strain faa2, stronger effect = lower value 1.05 | locus YER016W, strain bim1, stronger effect = lower value 1.05 | locus YER111C, strain swi4, stronger effect = lower value 1.08 | locus YER155C, strain BEM2 (second series), stronger effect = lower value 0.941 | locus YFR010W, strain ubp6, stronger effect = lower value 1.06 | locus YGL173C, strain kem1, stronger effect = lower value 1.05 | locus YGL227W, strain vid30, stronger effect = lower value 1.08 | locus YGL240W, strain doc1, stronger effect = lower value 1 | [1] 0.994 | [2] 1.02 | locus YHR142W, strain chs7, stronger effect = lower value 1.07 | locus YJL092W, strain hpr5, stronger effect = lower value 1.05 | locus YJL095W, strain BCK1 (second series), stronger effect = lower value 1.07 | [3] 1.05 | locus YJL115W, strain asf1, stronger effect = lower value 1.07 | locus YJL129C, strain trk1, stronger effect = lower value 1.08 | locus YJL154C, strain vps35, stronger effect = lower value 1.06 | locus YJL164C, strain tpk1, stronger effect = lower value 1.04 | locus YJL166W, strain qcr8, stronger effect = lower value 1.02 | locus YKL160W, strain elf1, stronger effect = lower value 1.03 | locus YKR026C, strain gcn3, stronger effect = lower value 1.07 | locus YLL001W, strain dnm1, stronger effect = lower value 1.05 | locus YLL026W, stronger effect = lower value 1.05 | locus YLR027C, strain aat2, stronger effect = lower value 1.05 | [5] 1.07 | locus YLR221C, strain rsa3, stronger effect = lower value 1.04 | locus YLR258W, strain gsy2, stronger effect = lower value 1.04 | locus YLR262C, strain YPT6 (second series), stronger effect = lower value 1.1 | locus YLR320W, strain mms22, stronger effect = lower value 0.993 | locus YLR342W, strain FKS1, stronger effect = lower value 1.06 | locus YLR357W, strain rsc2, stronger effect = lower value 1.12 | locus YLR370C, strain arc18, stronger effect = lower value 1.05 | locus YLR384C, strain iki3, stronger effect = lower value 1.07 | locus YML120C, strain ndi1, stronger effect = lower value 1.04 | locus YMR058W, strain fet3, stronger effect = lower value 0.985 | locus YMR125W, strain sto1, stronger effect = lower value 1.09 | locus YMR129W, stronger effect = lower value 1.05 | locus YMR205C, strain PFK2, stronger effect = lower value 1.03 | locus YMR231W, strain pep5, stronger effect = lower value 1.04 | locus YNL071W, strain lat1, stronger effect = lower value 0.992 | locus YNL248C, strain rpa49, stronger effect = lower value 1.11 | locus YNL322C, strain KRE1 (second series), stronger effect = lower value 1.04 | locus YNR049C, strain mso1, stronger effect = lower value 1.05 | locus YOR001W, strain rrp6, stronger effect = lower value 1.06 | locus YOR070C, strain gyp1, stronger effect = lower value 1.05 | locus YOR080W, strain dia2, stronger effect = lower value 1.06 | locus YOR083W, strain WHI5, stronger effect = lower value 1.05 | locus YOR106W, strain vam3, stronger effect = lower value 0.994 | [7] 1.01 | locus YOR265W, strain rbl2, stronger effect = lower value 1.04 | locus YOR270C, strain vph1, stronger effect = lower value 0.983 | locus YOR290C, strain snf2, stronger effect = lower value 1.03 | locus YPL051W, strain arl3, stronger effect = lower value 0.979 | locus YPL078C, strain atp4, stronger effect = lower value 1.05 | locus YPL106C, strain sse1, stronger effect = lower value 1.05 | locus YPL240C, strain hsp82, stronger effect = lower value 1.06 | [8] 1.02
active: locus YDL005C, strain med2, stronger effect = lower value 1.1 [resistant] | locus YDR195W, strain ref2 1.25 [resistant] | locus YDR392W, strain spt3, stronger effect = lower value 0.624 | locus YGL167C, strain pmr1, stronger effect = lower value 1.09 [resistant] | locus YGL253W, strain hxk2, stronger effect = lower value 1.11 [resistant] | locus YHR013C, strain ard1, stronger effect = lower value 1.18 [resistant] | locus YHR027C, strain rpn1, stronger effect = lower value 1.08 [resistant] | [4] 0.576 | locus YKR091W, strain srl3, stronger effect = lower value 1.07 [resistant] | locus YLL041C, strain sdh2, stronger effect = lower value 1.08 [resistant] | [6] 0.543 | locus YNL209W, strain ssb2, stronger effect = lower value 1.08 [resistant]

S=C(NC1CCCCC1)N1CCC(c2cnc[nH]2)CC1
inactive: [9] 1.01 | [10] 0.998 | [11] 1.01 | [12] 0.994 | [13] 1 | [14] 1.01 | [15] 0.996 | [16] 0.984 | [17] 1 | [18] 0.974 | [19] 0.986 | [20] 1.02 | locus YPL055C, strain LGE1, stronger effect = lower value 0.993

CC(COc1ccc(/C=C/c2ccccc2)cc1)[N+](C)(C)C (stereo unspecified)
active: locus YDR150W, strain NUM1, stronger effect = lower value 0.926 | [13] 0.878 | [19] 1.12 [resistant] | [20] 0.816
inactive: [21] 0.942 | [9] 1.02 | [10] 0.982 | [11] 0.914 | [12] 0.989 | [22] 0.99 | [14] 1.01 | [15] 0.994 | [16] 1.03 | [17] 0.999 | [18] 0.996 | [23] 0.98

Cc1cccc(/C=C/c2ccccc2)n1
inactive: [21] 1 | [9] 0.984 | [10] 1.01 | [11] 1.04 | [12] 0.975 | [22] 1.01 | [15] 0.995 | locus YNL153C, strain GIM3, stronger effect = lower value 0.93 | [17] 0.963 | [18] 0.986 | [19] 0.989 | [20] 0.923 | [23] 1.02

OC(COc1ccc(F)cc1)(c1ccccc1)c1ccccc1
inactive: locus YAR019C, strain CDC15, stronger effect = lower value 0.955 | locus YBL105C, strain PKC1, stronger effect = lower value 0.953 | locus YBR135W, strain CKS1, stronger effect = lower value 0.965 | locus YBR136W, strain MEC1, stronger effect = lower value 0.968 | locus YBR160W, strain CDC28, stronger effect = lower value 0.951 | locus YDL017W, strain CDC7, stronger effect = lower value 0.955 | locus YDL028C, strain MPS1, stronger effect = lower value 0.977 | locus YDL101C, strain DUN1, stronger effect = lower value 0.939 | locus YDL108W, strain KIN28, stronger effect = lower value 0.982 | locus YDL132W, strain cdc53, stronger effect = lower value 0.955 | locus YDL214C, strain PRR2, stronger effect = lower value 0.964 | locus YDR052C, strain DBF4, stronger effect = lower value 0.965 | locus YDR054C, strain cdc34, stronger effect = lower value 0.949 | locus YDR226W, strain ADK1, stronger effect = lower value 0.955 | locus YDR477W, strain SNF1, stronger effect = lower value 0.985 | locus YER123W, strain YCK3, stronger effect = lower value 0.969 | locus YER133W, strain GLC7, stronger effect = lower value 0.993 | locus YFL009W, strain cdc4, stronger effect = lower value 0.954 | locus YFL029C, strain CAK1, stronger effect = lower value 0.957 | locus YFR003C, strain YPI1, stronger effect = lower value 0.961 | locus YFR019W, strain FAB1, stronger effect = lower value 0.974 | locus YFR028C, strain CDC14, stronger effect = lower value 0.964 | locus YGR040W, strain KSS1, stronger effect = lower value 0.998 | locus YGR052W, strain FMP48, stronger effect = lower value 1.1 | locus YGR092W, strain DBF2, stronger effect = lower value 0.939 | [1] 1.14 | [2] 1.09 | locus YHR082C, strain KSP1, stronger effect = lower value 1.1 | locus YHR205W, strain SCH9, stronger effect = lower value 0.977 | locus YIL147C, strain SLN1, stronger effect = lower value 0.966 | [3] 1.1 | locus YJL128C, strain PBS2, stronger effect = lower value 0.913 | locus YJL157C, strain FAR1, stronger effect = lower value 0.968 | locus YJR016C, strain ILV3, stronger effect = lower value 0.959 | locus YJR066W, strain TOR1 (second series), stronger effect = lower value 1.01 | [4] 1.15 | locus YKL048C, strain ELM1, stronger effect = lower value 0.95 | locus YKL067W, strain YNK1, stronger effect = lower value 0.961 | locus YKL101W, strain HSL1, stronger effect = lower value 0.962 | locus YKL193C, strain SDS22, stronger effect = lower value 0.959 | locus YKL203C, strain TOR2, stronger effect = lower value 1.07 | [5] 0.971 | locus YLR133W, strain CKI1, stronger effect = lower value 0.955 | locus YLR403W, strain SFP1, stronger effect = lower value 0.983 | locus YML070W, strain DAK1, stronger effect = lower value 0.973 | locus YMR001C, strain CDC5, stronger effect = lower value 0.954 | locus YMR205C, strain PFK2 (second series), stronger effect = lower value 0.968 | locus YMR277W, strain FCP1, stronger effect = lower value 0.961 | locus YNL006W, strain LST8, stronger effect = lower value 0.97 | locus YNL020C, strain ARK1, stronger effect = lower value 0.959 | locus YNL161W, strain CBK1, stronger effect = lower value 0.958 | [6] 1.12 | locus YNL207W, strain RIO2, stronger effect = lower value 0.971 | locus YNL222W, strain SSU72, stronger effect = lower value 0.962 | locus YNL307C, strain MCK1 (second series), stronger effect = lower value 0.961 | locus YOL078W, strain AVO1, stronger effect = lower value 0.967 | locus YOL136C, strain PFK27, stronger effect = lower value 0.98 | locus YOR061W, strain CKA2, stronger effect = lower value 0.969 | locus YOR119C, strain RIO1, stronger effect = lower value 1.02 | [7] 1.06 | locus YOR329C, strain SCD5, stronger effect = lower value 0.956 | locus YPL031C, strain PHO85, stronger effect = lower value 0.985 | locus YPL153C, strain RAD53, stronger effect = lower value 1 | locus YPL204W, strain HRR25, stronger effect = lower value 0.991 | locus YPL209C, strain IPL1, stronger effect = lower value 0.956 | [8] 1.02 | locus YPR025C, strain CCL1, stronger effect = lower value 0.954 | locus YPR106W, strain ISR1, stronger effect = lower value 0.954 | locus YPR111W, strain DBF20, stronger effect = lower value 0.949 | strain NNK1, stronger effect = lower value 0.956 | strain TSCII, stronger effect = lower value 0.957
